In PubChem BioAssay (EPA / NIEHS):
Inconclusive results are not listed. Calls of active or inactive are those of the source. The calls were made as follows: active = hit-call score of the fitted dose curve at least 0.9, where 1 is the maximum; inconclusive = response in the unintended direction; inactive = score below 0.9.

Key:
[1] = biological target: human Elastase, ELANE (gene 1991) (UniProt P08246); assay: NVS_ENZ_hElastase: NovaScreen (NVS) Enzymatic Assay for human Elastase (AID 2283153)
Outline: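 Cell-free elastase from human neutrophils, 1.5 h after dosing, activity read by absorbance. Primary screen in duplicate at 25 uM; hits (e.g., 30% inhibition) rerun in singleton concentration-response up to 50 uM, fitted versus DMSO.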

[2] = biological target: human Ephrin type-B Receptor 1 (EphB1), EPHB1 (gene 2047) (UniProt P54762); assay: NVS_ENZ_hEphB1: NovaScreen (NVS) Enzymatic Assay for human Ephrin type-B Receptor 1 (EphB1) (AID 2283154)
Chain of human Ephrin type-B Receptor 1 (EphB1), EPHB1 (gene 2047) (P54762 whole entry, looked up): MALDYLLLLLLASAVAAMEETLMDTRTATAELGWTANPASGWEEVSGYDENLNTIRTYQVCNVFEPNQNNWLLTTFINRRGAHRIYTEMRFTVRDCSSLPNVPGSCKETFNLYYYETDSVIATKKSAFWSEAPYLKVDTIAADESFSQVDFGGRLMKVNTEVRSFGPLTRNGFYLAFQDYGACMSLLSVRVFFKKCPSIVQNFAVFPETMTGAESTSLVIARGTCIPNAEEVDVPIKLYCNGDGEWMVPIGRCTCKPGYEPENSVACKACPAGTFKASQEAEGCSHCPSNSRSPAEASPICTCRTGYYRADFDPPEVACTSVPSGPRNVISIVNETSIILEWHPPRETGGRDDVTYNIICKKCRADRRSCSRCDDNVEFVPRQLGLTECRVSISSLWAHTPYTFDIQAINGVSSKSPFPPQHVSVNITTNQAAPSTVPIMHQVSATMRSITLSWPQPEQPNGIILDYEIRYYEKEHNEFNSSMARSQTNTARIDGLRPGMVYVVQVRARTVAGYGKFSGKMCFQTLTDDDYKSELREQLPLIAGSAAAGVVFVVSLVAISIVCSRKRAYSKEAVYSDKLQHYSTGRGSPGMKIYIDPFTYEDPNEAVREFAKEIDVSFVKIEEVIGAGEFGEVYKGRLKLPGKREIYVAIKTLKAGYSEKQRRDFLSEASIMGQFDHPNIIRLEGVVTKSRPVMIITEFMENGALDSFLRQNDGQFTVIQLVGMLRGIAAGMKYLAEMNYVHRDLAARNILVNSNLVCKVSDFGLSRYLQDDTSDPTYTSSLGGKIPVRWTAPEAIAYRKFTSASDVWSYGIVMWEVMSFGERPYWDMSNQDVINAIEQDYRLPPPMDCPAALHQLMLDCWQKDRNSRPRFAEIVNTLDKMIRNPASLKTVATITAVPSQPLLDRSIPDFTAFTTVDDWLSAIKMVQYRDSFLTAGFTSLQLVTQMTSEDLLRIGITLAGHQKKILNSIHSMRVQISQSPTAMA
Procedure: (§1) NVS_ENZ_hEphB1 is a biochemical, single-readout assay that uses extracted gene-proteins in a cell-free assay. Measurements were taken 1 hour after chemical dosing in a 384-well plate.NVS_ENZ_hEphB1 is one of one assay component(s) measured or calculated from the NVS_ENZ_hEphB1 assay. It is designed to make measurements of enzyme activity, a form of enzyme reporter, as detected with fluorescence intensity signals by Fluorescence and electrophoretic mobility shift technology.Data from the assay component NVS_ENZ_hEphB1 was analyzed into 1 assay endpoint. This assay endpoint, NVS_ENZ_hEphB1, was analyzed in the positive analysis fitting direction relative to DMSO as the negative control and baseline of activity. Using a type of enzyme reporter, loss-of-signal activity can be used to understand changes in the enzymatic activity as they relate to the gene EPHB1. Furthermore, this assay endpoint can be referred to as a primary readout, because this assay has produced multiple assay endpoints where this one serves a enzymatic activity function. To generalize the intended target to other relatable targets, this assay endpoint is annotated to the kinase intended target family, where the subfamily is receptor tyrosine kinase. […]

[3] = biological target: human Ephrin type-A Receptor 2 (EphA2), EPHA2 (gene 1969) (UniProt P29317); assay: NVS_ENZ_hEphA2: NovaScreen (NVS) Enzymatic Assay for human Ephrin type-A Receptor 2 (EphA2) (AID 2283155)
Chain of human Ephrin type-A Receptor 2 (EphA2), EPHA2 (gene 1969) (P29317 whole entry, looked up): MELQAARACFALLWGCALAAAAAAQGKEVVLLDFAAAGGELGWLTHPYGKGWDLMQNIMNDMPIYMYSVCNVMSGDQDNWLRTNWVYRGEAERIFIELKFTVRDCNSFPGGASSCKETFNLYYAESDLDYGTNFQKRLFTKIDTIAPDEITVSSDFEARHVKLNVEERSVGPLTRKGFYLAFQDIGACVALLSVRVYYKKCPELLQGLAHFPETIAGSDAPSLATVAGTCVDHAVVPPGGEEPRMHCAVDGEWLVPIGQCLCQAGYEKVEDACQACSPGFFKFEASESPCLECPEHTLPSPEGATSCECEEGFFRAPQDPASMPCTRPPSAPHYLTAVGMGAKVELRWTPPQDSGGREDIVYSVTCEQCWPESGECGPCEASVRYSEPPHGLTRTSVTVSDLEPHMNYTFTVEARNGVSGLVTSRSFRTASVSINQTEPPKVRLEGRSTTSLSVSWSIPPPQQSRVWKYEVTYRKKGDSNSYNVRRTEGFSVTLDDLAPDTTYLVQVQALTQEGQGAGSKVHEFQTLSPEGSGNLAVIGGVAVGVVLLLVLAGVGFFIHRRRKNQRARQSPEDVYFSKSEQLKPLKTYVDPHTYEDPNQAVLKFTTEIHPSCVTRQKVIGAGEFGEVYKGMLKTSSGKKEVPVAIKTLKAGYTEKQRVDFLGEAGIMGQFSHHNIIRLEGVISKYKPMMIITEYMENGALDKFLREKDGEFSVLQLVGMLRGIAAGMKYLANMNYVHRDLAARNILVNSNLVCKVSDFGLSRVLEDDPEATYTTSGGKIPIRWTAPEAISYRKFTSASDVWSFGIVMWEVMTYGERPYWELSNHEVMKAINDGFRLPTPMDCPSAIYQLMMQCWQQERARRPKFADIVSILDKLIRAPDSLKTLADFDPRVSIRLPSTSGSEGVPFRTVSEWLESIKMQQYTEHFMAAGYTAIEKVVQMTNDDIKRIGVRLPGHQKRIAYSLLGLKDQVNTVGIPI
Procedure: as §1, with “NVS_ENZ_hEphA2” for “NVS_ENZ_hEphB1”, “plate.NVS_ENZ_hEphA2” for “plate.NVS_ENZ_hEphB1”, “NVS_ENZ_hEphA2,” for “NVS_ENZ_hEphB1,”, “EPHA2.” for “EPHB1.”

[4] = biological target: human Ephrin type-B Receptor 2 (EphB2), EPHB2 (gene 2048) (UniProt P29323); assay: NVS_ENZ_hEphB2: NovaScreen (NVS) Enzymatic Assay for human Ephrin type-B Receptor 2 (EphB2) (AID 2283156)
Chain of human Ephrin type-B Receptor 2 (EphB2), EPHB2 (gene 2048) (P29323 whole entry, looked up): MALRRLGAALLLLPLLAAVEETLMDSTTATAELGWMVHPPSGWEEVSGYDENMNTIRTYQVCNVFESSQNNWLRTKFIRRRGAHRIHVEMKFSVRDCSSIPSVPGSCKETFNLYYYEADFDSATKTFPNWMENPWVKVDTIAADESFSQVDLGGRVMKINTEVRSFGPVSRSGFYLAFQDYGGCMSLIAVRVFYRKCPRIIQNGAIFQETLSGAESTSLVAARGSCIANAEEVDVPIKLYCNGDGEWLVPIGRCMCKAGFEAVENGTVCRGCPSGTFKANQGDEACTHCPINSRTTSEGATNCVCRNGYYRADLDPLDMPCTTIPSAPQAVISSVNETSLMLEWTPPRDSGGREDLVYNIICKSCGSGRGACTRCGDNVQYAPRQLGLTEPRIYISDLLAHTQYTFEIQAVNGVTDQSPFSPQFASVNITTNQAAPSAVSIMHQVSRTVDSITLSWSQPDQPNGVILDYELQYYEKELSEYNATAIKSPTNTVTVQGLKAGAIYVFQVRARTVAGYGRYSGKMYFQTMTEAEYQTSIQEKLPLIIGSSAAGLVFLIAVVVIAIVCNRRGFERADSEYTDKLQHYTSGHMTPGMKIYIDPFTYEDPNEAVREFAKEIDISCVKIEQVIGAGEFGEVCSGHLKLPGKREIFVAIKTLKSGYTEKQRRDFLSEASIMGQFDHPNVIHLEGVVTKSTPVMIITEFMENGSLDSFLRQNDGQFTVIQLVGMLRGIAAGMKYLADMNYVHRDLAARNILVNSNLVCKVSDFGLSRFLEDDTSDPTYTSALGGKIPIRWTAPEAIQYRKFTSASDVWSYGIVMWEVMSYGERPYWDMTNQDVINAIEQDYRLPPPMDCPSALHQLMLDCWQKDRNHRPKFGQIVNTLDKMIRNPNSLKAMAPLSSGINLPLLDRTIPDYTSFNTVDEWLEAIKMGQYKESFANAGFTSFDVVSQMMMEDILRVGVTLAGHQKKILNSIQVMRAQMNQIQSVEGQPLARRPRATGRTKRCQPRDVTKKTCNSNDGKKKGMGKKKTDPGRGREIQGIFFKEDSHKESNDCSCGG
Outline: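 Recombinant kinase with fluorescent substrate, product separated by electrophoretic mobility shift, read 1 h after dosing. Duplicate 25 uM screen, then singleton concentration-response to 50 uM max; loss of signal versus DMSO.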

Chain of human Elastase, ELANE (gene 1991) (P08246 whole entry, looked up): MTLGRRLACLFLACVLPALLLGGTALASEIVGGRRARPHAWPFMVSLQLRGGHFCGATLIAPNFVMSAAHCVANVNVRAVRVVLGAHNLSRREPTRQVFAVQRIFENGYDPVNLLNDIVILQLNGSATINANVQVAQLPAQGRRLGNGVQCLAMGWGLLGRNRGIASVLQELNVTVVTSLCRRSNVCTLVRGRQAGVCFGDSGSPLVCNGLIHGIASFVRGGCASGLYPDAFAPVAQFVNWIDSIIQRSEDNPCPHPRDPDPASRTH

ClC1=C(Cl)[C@]2(Cl)[C@@H]3[C@@H]4C[C@@H]([C@H]5O[C@@H]45)[C@@H]3[C@@]1(Cl)C2(Cl)Cl
AC50 [1]: 37.5 µM (active)

NS(=O)(=O)C(F)(F)C(F)(F)C(F)(F)C(F)(F)C(F)(F)C(F)(F)C(F)(F)C(F)(F)F
outcome [1]: inactive

Cc1ccccc1CO[C@@H]1C[C@@]2(C(C)C)CC[C@]1(C)O2
outcome [2]: inactive

CN(C)c1nc(=O)n(C2CCCCC2)c(=O)n1C
outcome [2]: inactive

O=C(NC(=O)c1c(F)cccc1F)Nc1cc(Cl)c(OC(F)(F)C(F)F)c(Cl)c1
outcome [3]: inactive

Oc1ccc(C(c2ccc(O)cc2)(C(F)(F)F)C(F)(F)F)cc1
outcome [4]: inactive
